Most compounds without a hit are left out; they make up all but 9.3% or so of the library.
SMN2 splice up: qHTS Assay for Enhancers of SMN2 Splice Variant Expression; 2.8% of 210,000 active; HEK293 SMN2-luciferase splicing reporter, luminescence, 30-36 h; Potency, µM (series often up to 46.1 µM), hits mostly activators; note: nearly all actives have a fitted effect of over 55% in size
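HEK293 cells carry an SMN2 […]–luciferase reporter in which exon 7 inclusion puts luciferase in frame. Cells were plated 10-12 h before compound addition, then incubated 30-36 h at 37C. ONE-Glo luminescence was read; sodium butyrate at 4.5 mM final served as control.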
ELG1 genotox: qHTS screen for small molecules that induce genotoxicity in human embryonic kidney (HEK293T) cells expressing luciferase-tagged ELG1; HEK293T ELG1-luciferase reporter, luminescence, 16 h; Potency, µM (series often up to 46 µM), usual class: activators; 1.3% of 330,000 active; note: nearly all actives have a fitted effect of over 60% in size
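Genotoxicity was scored as increased ELG1-luciferase reporter signal, measured by ONE-Glo luminescence (30 min, room temperature). Compound or vehicle exposure of the HEK293T reporter cells lasted 16 hr at 37°C.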
FLuc counter: qHTS profiling assay for firefly luciferase inhibitor/activator using purifed enzyme and Km concentrations of substrates (counterscreen for miR-21 project). purified FLuc, Km substrates, luminescence inhibition. AID 588342, 2011. 6.9% of 360,000 active. Potency, µM (series often up to 57.5 µM), usual class: inhibitors. Luciferin 4-monooxygenase (Photinus pyralis), P08659; note: nearly all actives have a fitted effect of over 55% in size
Target sequence (P08659 whole entry, looked up): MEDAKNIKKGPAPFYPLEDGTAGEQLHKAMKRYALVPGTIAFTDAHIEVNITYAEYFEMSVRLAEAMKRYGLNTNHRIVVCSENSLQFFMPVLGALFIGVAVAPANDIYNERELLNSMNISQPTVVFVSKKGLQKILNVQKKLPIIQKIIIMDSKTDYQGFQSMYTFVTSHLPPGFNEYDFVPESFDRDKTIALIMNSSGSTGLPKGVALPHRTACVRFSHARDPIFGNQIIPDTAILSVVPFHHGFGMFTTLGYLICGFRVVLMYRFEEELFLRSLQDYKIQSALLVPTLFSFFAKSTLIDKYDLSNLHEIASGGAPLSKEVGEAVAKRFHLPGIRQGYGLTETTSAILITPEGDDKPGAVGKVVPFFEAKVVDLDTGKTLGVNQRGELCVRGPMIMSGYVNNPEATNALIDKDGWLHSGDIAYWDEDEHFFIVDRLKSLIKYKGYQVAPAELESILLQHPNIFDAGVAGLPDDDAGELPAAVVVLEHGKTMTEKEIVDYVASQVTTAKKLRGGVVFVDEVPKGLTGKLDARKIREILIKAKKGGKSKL
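Purified P. pyralis luciferase (10nM final) with 10uM D-luciferin and 10uM ATP (Km levels) in 50mM Tris acetate pH 7.5, 10mM Mg acetate, 0.01% Tween-20, 0.05% BSA; qHTS 6-point titration, ~60 µM downward; luminescence read.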
ELG1 repair inh: qHTS screen for small molecules that inhibit ELG1-dependent DNA repair in human embryonic kidney (HEK293T) cells expressing luciferase-tagged ELG1; AID 504467, 2011; Potency, µM (doses to about 46.1 µM), most hits filed as inhibitors; 2.3% of 330,000 active; HEK293T ELG1-luciferase reporter, luminescence, 16 h; DNA damage induced by 5-fluorouridine; note: nearly all actives have a fitted effect of over 55% in size
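DMSO vehicle served as the neutral condition. Each well held 2,000 cells given 5-fluorouridine plus compound; after 16 hr at 37 °C/5% CO2, ONE-Glo was added and luciferase measured 30 min later.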
NPC1 prom act: qHTS Assay for NPC1 Promoter Activators; Huh7 NPC1 promoter luciferase reporter, 24 h; 2.4% of 320,000 active; Potency, µM (highest dose often 9.22 µM), hits mostly activators; note: nearly all actives have a fitted effect of over 60% in size
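NPC1 promoter–luciferase Huh7 cells; 24 h compound; luminescence.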
Rab9 prom act: qHTS Assay for Rab9 Promoter Activators; Potency, µM (highest dose often 9.22 µM), actives largely listed as activators; AID 485297, 2010; 2.8% of 320,000 active; Huh7 Rab9 promoter-luciferase reporter, luminescence, 24 h; note: nearly all actives have a fitted effect of over 60% in size
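Luminescence from Amplite-detected luciferase (10 minutes, ambient) reports Rab9 promoter activation. Before that, stable Rab9-luciferase Huh7 cells (1500/well, reduced-serum OP-MEM I plus 10% FBS) were exposed to compound for 24 hours at 37C.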
Numbers stand for hits; n = inactive; u = inconclusive; x = no result given; [ ] = remark or other dose. Calls come from the whole dose curve; as a rule, active = well fitted curve in the direction sought with a large enough effect; inconclusive = small, poorly fitted or top-dose-only effect, or another doubt; inactive = no such curve, though single readings can be large; an effect the other way counts as inactive or inconclusive.

SMILES	SMN2 splice up	ELG1 genotox	FLuc counter	ELG1 repair inh	NPC1 prom act	Rab9 prom act
CNC(=O)c1cc(C(=O)c2ccc(C(F)(F)F)cc2)c[nH]1	x	u	u	u	n	n
CC1(C)CC(=O)C(C=Nc2ccc(Cl)cn2)=C(O)C1	n	n	u	n	n	n
COc1ccc(-c2onc(C)c2-c2ccc(C(=O)OC(C)C)o2)c(O)c1	n	n	u	23µM	n	n
Oc1cccc2ccc(/C=C/c3ccccc3Cl)nc12	x	18.3µM	1.9µM	u	u	n
Oc1cccc2ccc(/C=C/c3c(F)cccc3Cl)nc12	25.1µM	14.6µM	3.01µM	u	u	3.98µM
CCOc1ccc(-c2ccc(SC)nn2)cc1	0.794µM	u	0.477µM	u	0.631µM	0.316µM
COc1ccccc1-c1ccc(SCc2ccc(F)cc2)nn1	n	n	24µM	n	n	n
O=C(c1cccs1)n1nc(-c2cccnc2)nc1NCc1ccco1	n	n	n	u	n	n
C=C(C)C(=O)/C=C/CCC/C=C/C(=O)OCC	n	x	x	x	x	x
COc1cc(-c2nc3ccccn3c2Nc2ccccc2C)ccc1O	n	x	n	x	x	x
COc1ccc(-c2csc(N(CC3CCCO3)C(=O)c3ccccc3)n2)cc1 (configuration not stated)	n	n	n	8.2µM	n	n
Cn1nnc2cc(C(=O)Nc3ccc4ccccc4c3)ccc21	3.2µM	2.3µM	1.9µM	u	0.89µM	0.4µM
O=C(c1ccc2c(c1)N(Cc1ccccc1F)C(=O)c1ccccc1S2=O)N1CCN(c2ccccc2)CC1 (configuration not stated)	u	x	n	x	x	x
Cc1ccc(N=Cc2ccc(N(C)C)cc2)cc1C	n	n	0.95µM	n	n	n
Cc1cc(C(=O)COC(=O)c2ccc3c(c2)NC(=O)CS3)c(C)n1CCc1ccc(Cl)cc1	n	u	n	u	n	n[1.84 µM]
CCCCN1c2ccccc2N(CCCO)c2cc(C)nnc21	n	n	12µM	n	n	n
COc1ccc(NC(=O)CN2C(=O)CCc3cc(S(=O)(=O)N4CCOCC4)ccc32)cc1Cl	x	x	n	x	x	x
Cc1ccc(C)c(/C=N/Nc2nc3ccccc3c(=O)n2O)c1	x	n	13.5µM	n	n	n
Cc1ccc(S(=O)(=O)N2C(=O)/C(=C3\SC(=S)NC3=O)c3ccccc32)cc1	x	n	n	n	n	n
c1ccc2c(c1)CCN(c1ncnc3nc[nH]c13)C2	n	n	n	n	n	n
O=C(c1ccccc1O)N1N=C(c2ccccc2)CC1(O)C(F)(F)F (configuration not stated)	x	n	u	u	n	u
O=c1cc(CSc2n[nH]c(=O)n2C2CC2)c2ccc(O)cc2o1	x	n	n	n	n	n
Cc1ccc(CCNC(=O)c2ccc3c(Cl)c4c(nc3c2)CCCC4)cc1	n	x	n	x	x	x
Cc1nc2ccn(Cc3cccnc3)c(=O)c2cc1C(=O)Nc1ccc(OC(F)(F)F)cc1	x	x	n	x	x	x
CCOC(=O)c1[nH]c(C)c(CCC(=O)NCc2ccc(OCC)cc2)c1C	x	x	n	x	x	x
SMILES	SMN2 splice up	ELG1 genotox	FLuc counter	ELG1 repair inh	NPC1 prom act	Rab9 prom act
CN(CC(=O)Nc1ccccc1Br)c1ncnc2sccc12	x	n	n	12µM	n	n
NS(=O)(=O)c1ccc(CCNc2ncnc3c2c(-c2ccccc2)cn3-c2ccc(F)cc2)cc1	n	n	n	16µM	n	n
COc1ccc(-c2csc(=Nc3ccccc3)n2CCO)cc1	n	u	16.9µM	u	n	n
CCCc1nn(C)c(C(=O)Nc2ccc(Cl)cc2)c1Cl	n	n	n	u	n	n
CCOc1ccc(NC(=O)Nc2cc(C(C)C)c(O)cc2C)cc1	x	n	n	u	n	n
COc1cccc(C(O)c2cnc(C(C)C)n2C)c1 (configuration not stated)	x	n	n	n	n	n
Cc1ccc2nc(NC(=O)c3ccc(Cn4cc(Cl)cn4)o3)sc2c1	n	n	7.6µM	n	n	n
Cc1cc(C(=O)COC(=O)COc2ccc(C#N)cc2)c(C)n1C1CC1	x	n	n	n	n	n
CC(C)(C)c1ccc(C2=NC(=O)C(CC(=O)O)S2)cc1 (configuration not stated)	x	n	1.7µM	u	n	n
COc1cc(NC(=O)C(C)N2CCN(C(=O)C3CC3)CC2)cc(OC)c1 (configuration not stated)	x	n	n	n	n	n
O=C(Nc1ccc(F)cc1)Nc1csc2ccccc12	x	n	24µM	n	n	n
O=C(c1ccc2oc(CCc3ccccc3)nc2c1)N1CCC(O)CC1	x	u	11µM	u	1.3µM	1µM
O=C(Nc1ccc2c(c1)OCO2)N1CCN(c2ccc(F)cc2)CC1	n	n	23.9µM	u	u	u
Nc1ccc2oc(=O)c(-c3ccccc3)cc2c1	x	u	u	n	u	n
COC(=O)Cc1c(C)nc2nc(NCc3ccc(Br)cc3)[nH]n2c1=O	n	x	u	x	x	x
CCCc1cc(C(=O)Nc2ccc(C(C)=O)cc2)no1	n	u	u	u	n	n
COc1ccc(C(=O)Nc2cccc(C(=O)N3CCCCC3)c2)cc1	x	n	15µM	n	n	n
Cc1nn2c(=O)cc(COC(=O)Cc3ccccc3)nc2s1	x	x	n	x	x	x
CCC1=Nc2cc(C(=O)NC3CCCC3)ccc2Sc2ccc(Cl)cc21	n	x	n	x	x	x
COc1ccc(C(=O)Nc2cccc(/C(C)=N/NC(=O)c3ccc([N+](=O)[O-])cc3)c2)cc1OC	n	n	5.4µM	n	n	n
O=C(Cc1c[nH]c2ccccc12)NCc1ccc2c(c1)OCO2	n	n	u	11.6µM	n	n
O=C(CN1C(=O)c2ccccc2C1=O)c1ccc(F)cc1	x	n	u	u	n	n
CC(OC(=O)c1cccc(-n2cnnn2)c1)C(=O)NCc1ccccc1 (configuration not stated)	x	n	n	n	n	n
O=C(Nc1ccccc1)c1ccn[nH]1	13µM	u	11µM	u	3.5µM	2.5µM
CCCCOc1ccc(-n2nc(C)cc2C)nn1	n	n	17µM	u	u	u
Cc1cc(C)n2nc(-c3ccc(F)cc3)nc2n1	u	u	16.9µM	u	3.98µM	u
CCN(C(=O)CSc1nnc(C)c(=O)[nH]1)c1cccc2ccccc12	x	n	x	n	x	x
COC(=O)c1ccc2c(C)c(C(C)(C)O)[nH]c2c1	x	n	u	u	n	n
COCCn1c(=O)c(-c2cc(F)cc(F)c2)nc2cnc(OCc3ccccc3)nc21	n	x	x	x	x	x
